In PubChem BioAssay (NCI):
This is part of a sample that, as a whole, favours compounds with a hit. Of some 79,000 tested, about 15% had one in any assay. Cut-off read from the data, not from the text of the source: active = growth inhibition above about 70%; inactive = the rest.

Columns and labels:
[1] = NCI Yeast Anticancer Drug Screen. Data for the rad50 strain (AID 155);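 note: 0% = growth of vehicle-only cultures of the same strain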; conditions: S. cerevisiae rad50 strain growth inhibition; at 50.0 µM; active compounds read high
Procedure, shortened: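 Vehicle-treated cultures provide the reference for the growth inhibition reported for compound-exposed, repair-deficient yeast.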

[2] = NCI Yeast Anticancer Drug Screen. Data for the mec2-1 strain (AID 157); conditions: S. cerevisiae mec2-1 strain, at 50.0 µM, active compounds read high
Procedure, shortened: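 mec2-1 yeast strain, carrying an alteration in DNA damage repair or cell cycle control, was exposed to compounds; growth inhibition was measured relative to vehicle-treated controls.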

[3] = NCI Yeast Anticancer Drug Screen. Data for the sgs1 mgt1 strain (AID 161);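 note: 0% = growth of cultures given vehicle only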; conditions: S. cerevisiae sgs1 mgt1 strain, at 50.0 µM, active compounds read high
Procedure, shortened: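 Yeast cells carrying a defined DNA-repair defect were exposed to test compounds. Growth inhibition was measured relative to vehicle-treated controls.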

[4] = NCI Yeast Anticancer Drug Screen. Data for the cln2 rad14 strain (AID 165);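 note: 0% = growth equal to vehicle treated cultures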; conditions: S. cerevisiae cln2 rad14 strain, at 50.0 µM, active compounds read high
Procedure, shortened: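 Yeast carrying cln2 and rad14 alterations (cell cycle control and DNA damage repair) were exposed to compounds. Growth inhibition was measured against vehicle-treated controls.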

[5] = NCI Yeast Anticancer Drug Screen. Data for the bub3 strain (AID 167); conditions: S. cerevisiae bub3 mutant strain, at 50.0 µM, active compounds read high
Procedure, shortened: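 Mutant yeast screening strain plus compound; vehicle-treated cultures serve as the 0% inhibition reference.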

[6] = NCI Yeast Anticancer Drug Screen. Data for the mlh1 rad18 strain (AID 175); conditions: S. cerevisiae mlh1 rad18 strain growth inhibition; at 50.0 µM; active compounds read high
Procedure, shortened: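 Growth inhibition of the yeast strain was measured after compound exposure and expressed relative to vehicle-treated controls. The strain carries defined defects in DNA damage repair.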

Measured: growth inhibition

COC(=O)c1cc(Cl)ccc1Br
inactive: [1] 17.4% | [2] 14.1% | [3] -0.05% | [4] 14.8% | [5] -3.85% | [6] 43%

O=C(O)Cn1c[n+](NC(=O)Cc2ccccc2)cn1
inactive: [1] -19.6% | [2] -25.4% | [3] -25% | [4] -41.8% | [5] -34.5% | [6] -10.8%

CCOC(=O)C1=NNC(=O)C1
inactive: [1] 4.4% | [2] -2.95% | [3] 2.35% | [4] 9.85% | [5] -0.3% | [6] 4.75%

CCOc1ccc2nc(NC(=O)C(=O)C(C#N)CC(C)(C)C=O)sc2c1 (configuration not stated)
inactive: [1] -13.8% | [2] -22.8% | [3] -17.6% | [4] 7.7% | [5] -12.6% | [6] -28.1%

CSc1ncnc2c1ncn2CC(=O)C1CCC2C3CCC4=CC(=O)CCC4(C)C3CCC12C (configuration not stated)
inactive: [1] 7% | [2] -48.2% | [3] -1.9% | [4] -29.6% | [5] -28.9% | [6] 16.4%

CS(=O)(=O)N(CCC#N)c1ccc(C=O)cc1
inactive: [1] 20.4% | [2] -24.7% | [3] -7.4% | [4] -8.1% | [5] -12.2% | [6] 7%

O=C(CO)C(O)C(O)C(O)CO (configuration not stated)
inactive: [1] 1.65% | [2] -9.75% | [3] -7.45% | [4] 8.75% | [5] 19.9% | [6] 0.95%

O=C1NC2(CCN(Cc3ccccc3)CC2)Nc2ccccc21
inactive: [1] -10.4% | [2] 1.6% | [3] -10.4% | [4] -24.1% | [5] 2.8% | [6] -6.75%

CCOc1ccc2cc3c(nc2n1)[nH]c1ccccc13
inactive: [1] -27.4% | [2] 4.15% | [3] -0.3% | [4] -16.1% | [5] 8.25% | [6] 11.1%

N#CC(c1ccc(Cl)cc1)c1cccc(C(C#N)c2ccc(Cl)cc2)n1 (configuration not stated)
inactive: [1] 28.9% | [2] 13.6% | [3] 38% | [4] 32.1% | [5] 38.4% | [6] 25.3%

CCOC(=O)c1ccc(NCC2CNc3ccccc3N2)cc1 (configuration not stated)
inactive: [1] 36.2% | [2] -11.2% | [3] 17.7% | [4] -8.35% | [5] 23.2% | [6] 18.2%

COc1ccccc1C(=O)N/N=C\c1c[nH]c2ccccc12
inactive: [1] -3.35% | [2] 2.05% | [3] -4.85% | [4] -6.25% | [5] -5.15% | [6] -8.3%

O=C(CC(=O)n1nc(-c2ccccc2)c(N=Nc2ccc(Cl)cc2)c1-c1ccccc1)Nc1ccc(Cl)cc1
inactive: [1] -6.75% | [2] -19.1% | [3] -11.9% | [4] -19.3% | [5] -11.1% | [6] -16.8%

CC1(C)OC(=O)C=C[C@@]2(C)C1CC(=O)C1(C)C2CCC2(C)C(c3ccoc3)OC(=O)[C@H]3O[C@]321 (some centres not stated)
inactive: [1] 2.55% | [2] -24.3% | [3] 11.3% | [4] 9.95% | [5] -7% | [6] -6.25%

CC(=O)OC1=C(C)C2=C3OC(=O)C(C)=C3CC[C@@]2(C)[C@@H](Cl)[C@@H]1Cl
inactive: [1] 40.9% | [2] -45.9% | [3] -2.6% | [4] -5.85% | [5] -15.2% | [6] -57.9%

CCCCCCCC/C=C\CCCCCCCCCCCC(=O)O
inactive: [1] -5.7% | [2] 5.75% | [3] 0.4% | [4] -46% | [5] -17% | [6] -6.25%

CCCC(O)C(C)(C)[N+](=O)[O-] (configuration not stated)
inactive: [1] 60.9% | [2] 5.45% | [3] 12.9% | [4] -2.85% | [5] 8% | [6] 9.95%

CC1=C(C(=O)NNC(=O)C[N+](C)(C)C)CC(C(=O)NNC(=O)C[N+](C)(C)C)=C(C)N1
inactive: [1] -12.4% | [2] -21.1% | [3] -10.9% | [4] -31.2% | [5] -13.2% | [6] -39.9%

CN(C)CC1CCc2ccccc2C1=O (configuration not stated)
inactive: [1] -16.1% | [2] -37.2% | [3] -46.8% | [4] -2.05% | [5] -52.1% | [6] -48.1%

CCOC(=O)C(C#N)C1CC2CCC1C2 (configuration not stated)
inactive: [1] -30.2% | [2] -57.4% | [3] -22.2% | [4] -4.9% | [5] -27.1% | [6] -56.8%

CC(C)(C)CNCCCBr
inactive: [1] -19.9% | [2] -4.8% | [3] -9.05% | [4] -13.3% | [5] 30.8% | [6] 8.15%

COc1ccc(/C=C2\N=C(c3ccccc3)OC2=O)c(Br)c1OC(C)=O
inactive: [1] -20.1% | [2] 0.7% | [3] -12.7% | [4] -12.3% | [5] -0.8% | [6] 14.3%

CCOC(=O)CC1(CC(=O)OCC)OCCO1
inactive: [1] -6.2% | [2] 7.1% | [3] -2.05% | [4] -4.15% | [5] -28.8% | [6] -26.2%

CCC1(C)CC(=O)N(C/C=C(\C)CCC(=O)O)C(=O)C1
inactive: [1] -3.35% | [2] 4.5% | [3] -0.45% | [4] -8.4% | [5] 7% | [6] -7.45%

Cc1c(C)c2c(c(C)c1Cl)CC2(Cl)Cl
inactive: [1] 3.6% | [2] 4% | [3] -9.15% | [4] -41.8% | [5] -5.55% | [6] -9.5%

O=C1OC(=O)C2C3CC(C4OC34)C12 (configuration not stated)
inactive: [1] -12.2% | [2] 29.3% | [3] -3.55% | [4] -20.8% | [5] -9.9% | [6] 4.05%

CCCCCCCCCCCCCCCC(=O)OC/C=C/COC(=O)c1ccccc1
inactive: [1] 22.9% | [2] -9.7% | [3] -6.25% | [4] -2.95% | [5] 2.65% | [6] -13%

COc1ccccc1/C=C1/Sc2scc(CC(=O)Nc3ccccc3)[n+]2C1=O
inactive: [1] 8.9% | [2] 4% | [3] 23.6% | [4] 17.7% | [5] -4.7% | [6] 24.8%

N#Cc1ccccc1C(Cl)(Cl)c1cnccn1
inactive: [1] 9.9% | [2] -6.85% | [3] -10.7% | [4] 29.9% | [5] -0.4% | [6] 20.1%

CC(=O)OC1CC2C(CCC3CC(C(C)=O)CCC32C)C2CCC(/C(C)=C/C=C(c3ccccc3)c3ccccc3)C12C (configuration not stated)
inactive: [1] 19.6% | [2] 3.1% | [3] 7.35% | [4] -9.4% | [5] -3.05% | [6] 2.6%

CCc1c(N)nc(=O)[nH]c1C(=O)O
inactive: [1] -4.9% | [2] -0.2% | [3] 10.1% | [4] -26.3% | [5] -26% | [6] -16.6%

CSc1ncnc2c1ccn2C1OC(COP(=O)(O)O)C(O)C1O (configuration not stated)
inactive: [1] 21.8% | [2] -1.35% | [3] -3.4% | [4] -2.45% | [5] -37% | [6] -2.15%

Cn1c(=O)c2c(nc(Cl)n2Cc2ccc([N+](=O)[O-])cc2)n(C)c1=O
inactive: [1] -2.35% | [2] 20% | [3] -2.55% | [4] -39.3% | [5] 20.1% | [6] 1%

CC(=O)CC(=O)Nc1cc(C)c(NC(=O)CC(C)=O)cc1C
inactive: [1] 26.2% | [2] 26.6% | [3] 31.1% | [4] 7.55% | [5] 38.8% | [6] 30.6%

CCCCCCCCCCCC(=O)Nc1cc(Cl)c(OC)cc1OC
inactive: [1] -17.4% | [2] 6.75% | [3] 13.9% | [4] -32.8% | [5] 7.1% | [6] 48.4%

CC(C)C1C(=O)CCCC1=O
inactive: [1] -10.5% | [2] 9.6% | [3] -5.5% | [4] -12.9% | [5] -17.5% | [6] -3.35%

CCCCN(CCCC)CC(O)c1cc(-c2ccc(Cl)c(Cl)c2)nc2c(Cl)cc(Cl)cc12 (configuration not stated)
inactive: [1] 28.3% | [2] 31.1% | [3] -15.7% | [4] 11.6% | [5] -15.5% | [6] -11.8%
